Data as given in PubChem BioAssay AID2551 (National Center for Advancing Translational Sciences (NCATS), 2010).
Screen size: about 310,000 compounds; about 17,000 (5.5%) were called active. Another 11% or so got no clear call; they are omitted. The sample holds actives, similar compounds and a random draw of the others, so the mix is not that of the screen. The call rests on the fitted dose curve; in most records, active means well fitted inhibition curve with a large enough effect; inconclusive means small, poorly fitted or top-dose-only effect, or effect the other way; inactive means no such curve, though single readings can be large or run the other way.

Each compound was assayed against Nuclear receptor ROR-gamma (Mus musculus) (UniProt P51450) (assay: qHTS for inhibitors of ROR gamma transcriptional activity). Conditions: Drosophila S2 Gal4-RORgamma UAS-luciferase reporter, 20 h; series mostly up to 53.6 µM; activity change, negative = inhibition: at the top concentration.
Method in brief: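 Drosophila S2 cells stably expressing Gal4-DBD/mouse RORγ fusion under metallothionein promoter plus UAS-luciferase; compound 1 h, then 700 uM CuSO4 induction for 20 h at ambient temperature; inhibition read as reduced luminescence.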
Further: nearly all actives have a fitted effect of over 60% in size.
On the % scale 0 is the no-effect control and ±100 the full control effect; potency means the concentration at half of the fitted maximal effect.

Nuclear receptor ROR-gamma (Mus musculus), sequence (P51450 whole entry, looked up, the tested form may be a part): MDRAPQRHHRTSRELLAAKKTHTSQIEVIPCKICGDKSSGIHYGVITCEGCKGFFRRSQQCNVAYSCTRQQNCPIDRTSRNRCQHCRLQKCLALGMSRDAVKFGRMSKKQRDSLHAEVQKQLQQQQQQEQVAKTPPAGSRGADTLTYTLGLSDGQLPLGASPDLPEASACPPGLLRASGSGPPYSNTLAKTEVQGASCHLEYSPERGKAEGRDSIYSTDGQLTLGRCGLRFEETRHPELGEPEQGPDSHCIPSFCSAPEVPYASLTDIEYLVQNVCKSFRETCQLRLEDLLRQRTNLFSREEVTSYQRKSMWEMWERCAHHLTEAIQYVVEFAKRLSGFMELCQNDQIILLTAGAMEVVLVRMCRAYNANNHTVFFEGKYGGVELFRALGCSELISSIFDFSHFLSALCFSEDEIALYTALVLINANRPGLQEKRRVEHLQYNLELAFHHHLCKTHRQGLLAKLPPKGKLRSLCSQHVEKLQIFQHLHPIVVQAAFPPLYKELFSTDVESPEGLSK

SMILES | activity change, negative = inhibition | Potency
Cc1noc(C)c1COC(=O)COc1ccc(-c2ccccc2)cc1 | -18.9% (inactive) | –
Cn1cnc2c1c(=O)n(Cc1ccccc1C#N)c(=O)n2C | -22% (inactive) | –
CCOc1ccccc1CNS(=O)(=O)c1cc(-c2cc(C)no2)ccc1C | -15.7% (inactive) | –
COC(=O)C1=C(O)/C(=C/c2ccc(OCC(=O)Nc3ccccc3)cc2)N=C1C | 1.63% (inactive) | –
O=C(NCc1ccc(F)cc1)C1CCN(C(=O)Nc2ccc(F)cc2)CC1 | 12.7% (inactive) | –
CCN(C(=O)c1cc([N+](=O)[O-])ccc1NCc1cccnc1)c1ccccc1 | 11.5% [at 1.91 µM] (inactive) | –
COc1cccc(C(=O)Nc2ccc(NC(=O)c3ccco3)cn2)c1 | 25.9% (inactive) | –
O=C1NC(c2ccccc2)Oc2ccccc21 (stereo unspecified) | 4.56% (inactive) | –
O=C(Cc1csc(Nc2nc(=S)[nH]c3ccccc23)n1)NCCCN1CCN(c2cccc(Cl)c2)CC1 | – | 2.51 µM (active)
N#CCC(=O)N/N=C/c1cn(Cc2ccc3ccccc3c2)c2ccccc12 | – | 12.6 µM (active)
Cc1cc(C)nc(SCC(=O)c2ccc(Cl)cc2)n1 | -15.7% (inactive) | –
CCCCn1c(N)c(N(CCOC)C(=O)c2oc3ccc(OC)cc3c2C)c(=O)[nH]c1=O | -16.9% (inactive) | –
O=C(/C=C/c1ccc(Cl)cc1)NCCCn1ccnc1 | -4.51% (inactive) | –
COc1ccc2nc(Nc3nc4cc5c(cc4s3)OCCO5)sc2c1 | – | 12.6 µM (active)
Oc1ccc2ccccc2c1N=Nc1nccs1 | – | 1.26 µM (active)
Cc1cc(=O)oc2c(C)c(OCC(=O)NCCN3CCOCC3)ccc12 | -6.37% (inactive) | –
COC(=O)Cc1ccc(OCC(=O)Nc2ccc(OC(F)(F)F)cc2)cc1 | 26.2% (inactive) | –
Fc1ccc(-c2ccc(CNCc3ccccn3)o2)cc1Cl | – | 11.2 µM (active)
Cn1cc([N+](=O)[O-])c(C(=O)Nc2cnn(Cc3ccc(F)cc3)c2)n1 | 39.6% (inactive) | –
CC(NC(=O)c1ccco1)C(=O)Nc1nc(-c2ccccn2)cs1 (stereo unspecified) | – | 11.2 µM (active)
O=c1cc(-c2ccc(O)cc2)oc2c(-c3cc(-c4cc(=O)c5c(O)cc(O)cc5o4)ccc3O)c(O)ccc12 | 5.83% (inactive) | –
CCC1(C)Cc2c(sc3nc(SC)[nH]c(=O)c23)CO1 (stereo unspecified) | 21.3% (inactive) | –

SMILES | activity change, negative = inhibition | Potency
O=C(O)c1ccc(/C=N/NC(=S)NCc2ccccc2)cc1 | -12% (inactive) | –
Cn1c(Nc2cccc(Cl)c2)nc2ccccc21 | -6.74% [at 1.91 µM] (inactive) | –
Cc1nn(Cc2ccccc2)c(C)c1NS(=O)(=O)c1ccccc1 | 23.2% (inactive) | –
CCOc1ccccc1-c1cc(C(=O)N2CCOCC2)c2ccccc2n1 | 28.2% (inactive) | –
Cc1ccc(S(=O)(=O)CC(=O)NC(C)c2ccccc2)cc1 (stereo unspecified) | 21% (inactive) | –
COc1ccccc1CNc1nc(-c2c(C)noc2C)nc2ccccc12 | -13.7% (inactive) | –
O=C(CN1C(=O)c2ccccc2C1=O)NCc1ccc(C(=O)O)cc1 | -11.3% (inactive) | –
COc1ccc(C2=NN(c3nc4ccccc4s3)C(=O)C2)cc1 | – | 5.62 µM (active)
Cc1ccc(S(=O)(=O)N(C)CC(=O)NCCc2c[nH]c3ccccc23)cc1 | 35.1% (inactive) | –
COC(=O)c1ccc(CN2CCC(CO)(Cc3ccc(OC)cc3)CC2)cc1 | 4.46% (inactive) | –
CCC(CC)c1nnc(NC(=O)C2CCN(C(=O)c3ccco3)CC2)s1 | 35.8% (inactive) | –
CC(=O)COc1ccc2c(-c3ccccc3)cc(=O)oc2c1 | -5.52% (inactive) | –
S=C(NCc1ccc(Cl)cc1)NC12CC3CC(CC(C3)C1)C2 | – | 2 µM (active)
N[C@@H](Cc1ccccc1)C(=O)N1CCC(C(=O)NCC(=O)Nc2ccc(F)cc2)CC1 | -3.33% (inactive) | –
CN1CCN(C(=O)C(=O)c2cn(CC(=O)N3CCCC3)c3ccccc23)CC1 | 0.0969% (inactive) | –
Nc1nonc1-n1nnc(C(=O)N/N=C/c2c[nH]c3ccccc23)c1-c1ccccc1 | 3.13% (inactive) | –
Cc1scc(C(=O)NNC(=S)NCc2ccccc2)c1C | – | 2 µM (active)
CCc1cc(-c2n[nH]c(=S)n2CC(C)C)cs1 | – | 2.51 µM (active)
C=CCNC(=S)N1CCc2[nH]c3ccccc3c2C1 | -8.55% (inactive) | –
O=C(O)CCC(=O)NCc1ccc2[nH]c3c(c2c1)CCCC3 | -10.5% (inactive) | –
O=C(CN1C(=O)S/C(=C\c2ccccc2F)C1=O)NCCCn1ccnc1 | -32.2% (inactive) | –
NC(=O)Cc1nc2scc(-c3ccc(Cl)cc3)c2c(=O)[nH]1 | 29.3% (inactive) | –

SMILES | activity change, negative = inhibition | Potency
O=C(N/N=C/c1cccc(O)c1)c1cc2c(ccc3ccccc32)o1 | -1.2% (inactive) | –
COc1cccc(/C=C/c2ccc3ccccc3n2)c1OC(C)=O | – | 2 µM (active)
COC(=O)c1ccc2c(=O)n(CCN3CCOCC3)c(SCC(=O)Nc3cccc(OC)c3)nc2c1 | 14.3% (inactive) | –
C#CCOc1ccc(/C=C2/C(=O)ON=C2C)cc1OCC | 19.7% (inactive) | –
Cc1cc(CNC(=O)C2CCC(=O)N(CCc3ccc(Cl)cc3)C2)no1 (stereo unspecified) | 0.942% (inactive) | –
CCn1c(=S)[nH]c2sc3c(c2c1=O)CCCCC3 | – | 0.447 µM (active)
S=C(NNC(=S)NC1CC2C=CC1C2)NC1CC2C=CC1C2 (stereo unspecified) | -1.63% (inactive) | –
O=C(NCCc1ccccc1)c1ccc2c(c1)N(Cc1ccccc1)CCS2 | 29.8% (inactive) | –
COCCN(CC(=O)Nc1ccccc1C)S(=O)(=O)c1ccc(S(=O)(=O)N2CCCC2)cc1 | -8.45% (inactive) | –
CC(=O)c1cccc(NC(=O)C2COc3ccccc3O2)c1 (stereo unspecified) | -30.8% [at 1.91 µM] (inactive) | –
COc1ccc(OC)c(C(O)c2nc3ccccc3n2C)c1 (stereo unspecified) | 2.31% (inactive) | –
COc1ccc(-n2c(SCC(=O)OC(C)C)nnc2-c2ccccn2)cc1 | 8.58% (inactive) | –
Cc1nc2ccccc2c(=O)n1NC(=O)c1ccccc1 | -41% (inactive) | –
Cc1ccc(OCCCC(=O)Nc2ccc(N3CCOCC3)cc2)cc1 | -7.03% (inactive) | –
CN(C)CCN(Cc1ccccc1)S(=O)(=O)c1csc(C(N)=O)c1 | -20.5% (inactive) | –
CCOC(=O)CSc1nc2ccc(C)cc2n2cnnc12 | -16.2% (inactive) | –
O=c1[nH]n(-c2cccc(Cl)c2)c2ncccc12 | 13.5% (inactive) | –
Cc1c(CC(=O)N2CCN(C(=O)C3COc4ccccc4O3)CC2)c(=O)oc2c(O)c(O)ccc12 (stereo unspecified) | -17.5% (inactive) | –
O=c1[nH][nH]c(=O)c2cc(N3CCCC3)ccc12 | 0.847% (inactive) | –
O=c1oc(/C=C/c2ccccc2)nc2ccccc12 | 0.954% (inactive) | –
COc1ccc(CSc2nnnn2-c2ccc(C(=O)O)cc2)cc1 | 14.9% (inactive) | –
Cc1cccc(C(=O)Nc2ccc(C(=O)N/N=C/c3cccc(C)n3)cc2)c1 | 1.91% (inactive) | –
